Assay results published in paper PMC7862700, “An all-to-all approach to the identification of sequence-specific readers for epigenetic DNA modifications on cytosine”.

Legend:
Assay in all cases: DAPPL (digital affinity profiling via proximity ligation, sequencing); 10 mM Tris-HCl pH 7.5, 50 mM NaCl, 1 mM DTT, 4% glycerol, room temperature, 30 min; GST-TFs on glutathione beads, 16-mer random dsDNA library, 0.1% formaldehyde crosslink after washing; high values mean tight binding
FLI1 = target: T1, FLI1 (Homo sapiens, UniProt Q01543 1-452); conditions: protein: recombinant; tags: N-terminal GST; dsDNA, one strand shown
T1 sequence: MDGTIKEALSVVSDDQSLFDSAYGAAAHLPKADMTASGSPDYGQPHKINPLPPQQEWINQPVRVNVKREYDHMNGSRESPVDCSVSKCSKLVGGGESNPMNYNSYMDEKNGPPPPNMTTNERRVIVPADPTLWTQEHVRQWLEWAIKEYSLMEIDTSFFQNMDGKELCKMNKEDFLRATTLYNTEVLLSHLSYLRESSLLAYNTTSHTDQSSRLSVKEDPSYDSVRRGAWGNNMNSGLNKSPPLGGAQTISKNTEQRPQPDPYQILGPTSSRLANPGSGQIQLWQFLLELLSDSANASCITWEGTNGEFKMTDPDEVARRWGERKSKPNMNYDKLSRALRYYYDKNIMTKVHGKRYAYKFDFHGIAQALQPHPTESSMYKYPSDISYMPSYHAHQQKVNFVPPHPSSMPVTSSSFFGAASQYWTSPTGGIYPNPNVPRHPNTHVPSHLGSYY
How it was run: (§1)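 GST fusions of human transcription factors were expressed in yeast and captured with glutathione beads. Once given DNA barcodes and pooled alongside a tag-only sample, they were incubated for 30 min at room temperature with 200 nmole of a random double-stranded 16-mer DNA library in Tris/NaCl/DTT/glycerol buffer, then washed, crosslinked (0.1% formaldehyde), proximity-ligated, PCR-amplified and sequenced on an Illumina NextSeq500. The binding signal of each hexamer is its read frequency for a factor divided by its frequency for the tag-only sample.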

ELK1 = target: T2, ELK1 (Homo sapiens, UniProt P19419 1-428); conditions: protein: recombinant; tags: N-terminal GST; dsDNA, one strand shown
T2 sequence: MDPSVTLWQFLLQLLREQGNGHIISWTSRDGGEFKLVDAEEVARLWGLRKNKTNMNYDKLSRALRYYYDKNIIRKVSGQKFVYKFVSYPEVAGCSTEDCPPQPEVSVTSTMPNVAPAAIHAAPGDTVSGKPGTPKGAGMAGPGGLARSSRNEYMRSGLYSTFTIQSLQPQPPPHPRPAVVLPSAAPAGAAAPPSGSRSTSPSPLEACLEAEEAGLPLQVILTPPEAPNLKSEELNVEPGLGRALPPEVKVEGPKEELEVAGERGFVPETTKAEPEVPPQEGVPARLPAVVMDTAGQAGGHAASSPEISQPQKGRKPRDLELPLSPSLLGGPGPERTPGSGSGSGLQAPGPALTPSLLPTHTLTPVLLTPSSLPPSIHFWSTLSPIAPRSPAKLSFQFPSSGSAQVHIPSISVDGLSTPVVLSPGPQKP
How it was run: as §1

GABPA = target: T3, GABPA (Homo sapiens, UniProt Q06546 1-454); conditions: protein: recombinant; tags: N-terminal GST; dsDNA, one strand shown
T3 sequence: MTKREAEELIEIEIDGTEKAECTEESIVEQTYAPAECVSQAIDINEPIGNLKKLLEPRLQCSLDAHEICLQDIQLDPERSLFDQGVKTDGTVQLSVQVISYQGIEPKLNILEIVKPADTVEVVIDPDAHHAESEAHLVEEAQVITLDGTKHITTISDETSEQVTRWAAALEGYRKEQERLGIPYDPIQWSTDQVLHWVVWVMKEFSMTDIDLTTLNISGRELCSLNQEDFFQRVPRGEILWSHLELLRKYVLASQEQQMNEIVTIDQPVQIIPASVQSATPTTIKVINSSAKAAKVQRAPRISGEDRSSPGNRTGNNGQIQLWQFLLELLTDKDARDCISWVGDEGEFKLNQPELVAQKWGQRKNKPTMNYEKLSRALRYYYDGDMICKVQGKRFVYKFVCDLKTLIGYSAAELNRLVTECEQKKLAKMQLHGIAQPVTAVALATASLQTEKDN
How it was run: as §1

ERG = target: T4, ERG (Homo sapiens, UniProt P11308 1-479); conditions: protein: recombinant; tags: N-terminal GST; dsDNA, one strand shown
T4 sequence: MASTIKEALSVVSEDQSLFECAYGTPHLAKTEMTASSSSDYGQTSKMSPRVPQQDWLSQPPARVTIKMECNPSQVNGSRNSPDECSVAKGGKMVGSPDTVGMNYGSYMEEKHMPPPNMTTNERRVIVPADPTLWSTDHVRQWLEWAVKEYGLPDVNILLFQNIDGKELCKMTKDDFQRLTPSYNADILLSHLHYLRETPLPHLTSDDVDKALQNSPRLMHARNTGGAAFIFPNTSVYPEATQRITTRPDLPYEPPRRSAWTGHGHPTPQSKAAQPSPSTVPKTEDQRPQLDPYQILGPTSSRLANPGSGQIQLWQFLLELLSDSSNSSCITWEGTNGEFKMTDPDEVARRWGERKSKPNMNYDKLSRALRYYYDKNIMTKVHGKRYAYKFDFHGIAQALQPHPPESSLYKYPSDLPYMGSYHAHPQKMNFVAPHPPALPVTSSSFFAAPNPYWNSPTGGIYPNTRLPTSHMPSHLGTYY
How it was run: as §1

ELF1 = ELF1 (Homo sapiens, UniProt P32519 1-619); conditions: protein: recombinant; tags: N-terminal GST; dsDNA, one strand shown
How it was run: as §1

EHF = target: T5, EHF (Homo sapiens, UniProt Q9NZC4 1-300); conditions: protein: recombinant; tags: N-terminal GST; dsDNA, one strand shown
T5 sequence: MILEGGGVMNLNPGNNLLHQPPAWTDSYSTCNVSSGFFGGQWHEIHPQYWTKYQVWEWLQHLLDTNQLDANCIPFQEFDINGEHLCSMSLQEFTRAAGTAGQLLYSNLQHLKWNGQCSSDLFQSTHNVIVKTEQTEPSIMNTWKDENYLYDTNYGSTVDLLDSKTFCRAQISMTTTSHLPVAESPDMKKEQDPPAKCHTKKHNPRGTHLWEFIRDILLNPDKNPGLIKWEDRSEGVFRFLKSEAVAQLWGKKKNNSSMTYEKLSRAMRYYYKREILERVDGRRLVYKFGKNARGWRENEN
How it was run: as §1

SPI1 = SPI1 (Homo sapiens, UniProt P17947 1-270); conditions: protein: recombinant; tags: N-terminal GST; dsDNA, one strand shown
How it was run: as §1

SPIB = SPIB (Homo sapiens, UniProt Q01892 1-262); conditions: protein: recombinant; tags: N-terminal GST; dsDNA, one strand shown
How it was run: as §1

ELK3 = target: T6, ELK3 (Homo sapiens, UniProt P41970 1-407); conditions: protein: recombinant; tags: N-terminal GST; dsDNA, one strand shown
T6 sequence: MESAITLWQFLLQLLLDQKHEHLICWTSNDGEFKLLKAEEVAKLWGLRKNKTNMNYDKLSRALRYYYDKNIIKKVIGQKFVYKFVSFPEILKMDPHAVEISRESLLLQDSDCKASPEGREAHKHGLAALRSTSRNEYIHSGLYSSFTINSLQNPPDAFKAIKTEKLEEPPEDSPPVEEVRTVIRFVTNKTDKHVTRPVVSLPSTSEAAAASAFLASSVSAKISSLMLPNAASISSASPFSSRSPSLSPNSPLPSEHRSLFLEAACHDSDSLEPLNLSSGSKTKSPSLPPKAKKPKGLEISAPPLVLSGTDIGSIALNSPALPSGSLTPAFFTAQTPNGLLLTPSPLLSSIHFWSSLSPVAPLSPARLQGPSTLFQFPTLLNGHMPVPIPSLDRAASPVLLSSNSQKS
How it was run: as §1

FEV = target: T7, FEV (Homo sapiens, UniProt Q99581 1-238); conditions: protein: recombinant; tags: N-terminal GST; dsDNA, one strand shown
T7 sequence: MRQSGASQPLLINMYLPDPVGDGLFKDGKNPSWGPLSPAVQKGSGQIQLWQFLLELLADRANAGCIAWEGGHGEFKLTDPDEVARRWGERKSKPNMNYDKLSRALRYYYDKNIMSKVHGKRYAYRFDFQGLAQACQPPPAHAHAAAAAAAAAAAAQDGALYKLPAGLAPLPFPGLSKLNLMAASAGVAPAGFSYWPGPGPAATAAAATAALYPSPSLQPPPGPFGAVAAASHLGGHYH
How it was run: as §1

ETV5 = ETV5 (Homo sapiens, UniProt P41161 1-510); conditions: protein: recombinant; tags: N-terminal GST; dsDNA, one strand shown
How it was run: as §1

HSF1 = HSF1 (Homo sapiens, UniProt Q00613 1-529); conditions: protein: recombinant; tags: N-terminal GST; chain copies: 3; dsDNA, one strand shown
How it was run: as §1

SPIC = target: T8, SPIC (Homo sapiens, UniProt Q8N5J4 1-248); conditions: protein: recombinant; tags: N-terminal GST; dsDNA, one strand shown
T8 sequence: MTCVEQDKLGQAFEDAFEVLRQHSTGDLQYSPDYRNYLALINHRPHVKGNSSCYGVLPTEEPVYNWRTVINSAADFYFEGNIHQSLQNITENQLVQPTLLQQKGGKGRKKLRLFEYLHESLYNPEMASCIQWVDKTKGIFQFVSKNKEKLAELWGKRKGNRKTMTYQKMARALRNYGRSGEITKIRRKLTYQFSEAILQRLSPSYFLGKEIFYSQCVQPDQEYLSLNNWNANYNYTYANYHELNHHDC
How it was run: as §1

ELF4 = ELF4 (Homo sapiens, UniProt Q99607 1-663); conditions: protein: recombinant; tags: N-terminal GST; dsDNA, one strand shown
How it was run: as §1

ELK4 = target: T9, ELK4 (Homo sapiens, UniProt P28324-2 1-405); conditions: protein: recombinant; tags: N-terminal GST; dsDNA, one strand shown
T9 sequence: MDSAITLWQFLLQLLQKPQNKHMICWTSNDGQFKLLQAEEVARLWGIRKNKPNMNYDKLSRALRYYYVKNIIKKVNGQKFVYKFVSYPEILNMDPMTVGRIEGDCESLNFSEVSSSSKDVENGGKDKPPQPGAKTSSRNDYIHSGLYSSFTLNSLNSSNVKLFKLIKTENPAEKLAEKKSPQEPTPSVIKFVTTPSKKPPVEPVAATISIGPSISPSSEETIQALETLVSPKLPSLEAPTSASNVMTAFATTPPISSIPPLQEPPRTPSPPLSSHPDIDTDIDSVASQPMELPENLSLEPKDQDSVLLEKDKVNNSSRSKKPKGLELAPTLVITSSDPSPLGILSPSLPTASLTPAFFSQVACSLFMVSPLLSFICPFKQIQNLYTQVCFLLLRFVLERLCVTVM
How it was run: as §1

ETV2 = target: T10, ETV2 (Homo sapiens, UniProt O00321 1-342); conditions: protein: recombinant; tags: N-terminal GST; dsDNA, one strand shown
T10 sequence: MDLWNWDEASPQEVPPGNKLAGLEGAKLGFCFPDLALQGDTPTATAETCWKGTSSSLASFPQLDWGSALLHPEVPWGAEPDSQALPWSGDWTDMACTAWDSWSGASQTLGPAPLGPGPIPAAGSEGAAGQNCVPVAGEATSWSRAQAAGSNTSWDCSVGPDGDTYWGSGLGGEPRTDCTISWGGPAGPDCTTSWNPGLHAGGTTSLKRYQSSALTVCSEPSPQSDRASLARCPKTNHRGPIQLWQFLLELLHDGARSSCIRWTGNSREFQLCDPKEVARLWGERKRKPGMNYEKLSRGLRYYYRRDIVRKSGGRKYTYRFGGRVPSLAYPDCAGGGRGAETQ
How it was run: as §1

ELF3 = target: T11, ELF3 (Homo sapiens, UniProt P78545 1-371); conditions: protein: recombinant; tags: N-terminal GST; dsDNA, one strand shown
T11 sequence: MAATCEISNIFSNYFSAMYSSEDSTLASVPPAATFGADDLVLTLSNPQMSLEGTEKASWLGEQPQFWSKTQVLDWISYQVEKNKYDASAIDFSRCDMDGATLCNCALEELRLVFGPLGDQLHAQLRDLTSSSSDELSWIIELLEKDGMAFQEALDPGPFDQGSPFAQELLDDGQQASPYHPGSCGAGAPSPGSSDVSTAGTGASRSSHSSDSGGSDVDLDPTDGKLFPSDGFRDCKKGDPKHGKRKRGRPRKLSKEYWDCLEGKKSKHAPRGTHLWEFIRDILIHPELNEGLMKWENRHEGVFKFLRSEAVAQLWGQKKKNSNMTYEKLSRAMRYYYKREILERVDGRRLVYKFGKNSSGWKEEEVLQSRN
How it was run: as §1

CRX = CRX (Homo sapiens, UniProt O43186 1-299); conditions: protein: recombinant; tags: N-terminal GST; dsDNA, one strand shown
How it was run: as §1

ETV1 = ETV1 (Homo sapiens, UniProt P50549 1-477); conditions: protein: recombinant; tags: N-terminal GST; dsDNA, one strand shown
How it was run: as §1

Sequence of ETV1 (P50549 whole entry): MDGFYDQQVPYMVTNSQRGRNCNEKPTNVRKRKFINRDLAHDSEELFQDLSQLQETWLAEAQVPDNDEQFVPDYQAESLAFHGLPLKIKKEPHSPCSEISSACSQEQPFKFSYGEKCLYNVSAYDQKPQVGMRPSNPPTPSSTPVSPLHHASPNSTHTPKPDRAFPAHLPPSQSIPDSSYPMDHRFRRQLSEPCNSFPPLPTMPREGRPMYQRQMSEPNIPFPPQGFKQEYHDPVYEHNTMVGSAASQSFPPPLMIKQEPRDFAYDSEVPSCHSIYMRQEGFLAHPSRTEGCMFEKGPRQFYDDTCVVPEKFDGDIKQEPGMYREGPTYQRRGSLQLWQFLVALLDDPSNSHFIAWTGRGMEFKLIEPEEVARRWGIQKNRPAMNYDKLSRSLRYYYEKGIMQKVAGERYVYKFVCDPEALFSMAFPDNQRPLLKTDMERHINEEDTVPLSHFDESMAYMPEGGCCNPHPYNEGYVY
Sequence of CRX (O43186 whole entry): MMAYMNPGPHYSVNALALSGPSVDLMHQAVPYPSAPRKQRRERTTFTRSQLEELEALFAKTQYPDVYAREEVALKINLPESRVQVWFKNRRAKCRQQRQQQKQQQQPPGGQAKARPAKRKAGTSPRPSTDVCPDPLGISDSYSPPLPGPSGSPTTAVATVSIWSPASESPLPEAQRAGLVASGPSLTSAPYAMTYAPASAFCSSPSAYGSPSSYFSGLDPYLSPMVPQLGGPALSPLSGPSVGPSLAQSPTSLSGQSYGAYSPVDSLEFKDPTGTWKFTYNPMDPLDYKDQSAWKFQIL
Sequence of ETV5 (P41161 whole entry): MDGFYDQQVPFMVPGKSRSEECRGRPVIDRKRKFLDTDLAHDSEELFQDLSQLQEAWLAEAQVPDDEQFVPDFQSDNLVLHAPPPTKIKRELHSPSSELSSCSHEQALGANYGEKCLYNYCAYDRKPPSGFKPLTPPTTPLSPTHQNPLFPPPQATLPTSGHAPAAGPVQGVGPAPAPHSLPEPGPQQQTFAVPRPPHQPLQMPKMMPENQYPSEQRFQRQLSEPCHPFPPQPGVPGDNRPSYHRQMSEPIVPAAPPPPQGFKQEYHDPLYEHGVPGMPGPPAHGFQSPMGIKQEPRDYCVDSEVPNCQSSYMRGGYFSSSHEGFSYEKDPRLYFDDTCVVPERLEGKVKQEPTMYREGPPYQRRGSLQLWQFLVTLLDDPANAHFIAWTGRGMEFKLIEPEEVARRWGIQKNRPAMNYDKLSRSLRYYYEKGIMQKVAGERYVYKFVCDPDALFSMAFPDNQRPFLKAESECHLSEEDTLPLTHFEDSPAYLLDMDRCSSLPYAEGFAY
Sequence of SPIB (Q01892 whole entry): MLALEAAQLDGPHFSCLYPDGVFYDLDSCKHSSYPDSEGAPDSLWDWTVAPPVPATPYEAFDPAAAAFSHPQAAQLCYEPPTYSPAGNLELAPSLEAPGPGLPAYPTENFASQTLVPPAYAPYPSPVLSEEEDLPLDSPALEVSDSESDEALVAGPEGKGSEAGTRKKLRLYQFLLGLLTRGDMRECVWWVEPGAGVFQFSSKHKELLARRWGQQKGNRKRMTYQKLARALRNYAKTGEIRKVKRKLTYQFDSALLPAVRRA
Sequence of ELF4 (Q99607 whole entry): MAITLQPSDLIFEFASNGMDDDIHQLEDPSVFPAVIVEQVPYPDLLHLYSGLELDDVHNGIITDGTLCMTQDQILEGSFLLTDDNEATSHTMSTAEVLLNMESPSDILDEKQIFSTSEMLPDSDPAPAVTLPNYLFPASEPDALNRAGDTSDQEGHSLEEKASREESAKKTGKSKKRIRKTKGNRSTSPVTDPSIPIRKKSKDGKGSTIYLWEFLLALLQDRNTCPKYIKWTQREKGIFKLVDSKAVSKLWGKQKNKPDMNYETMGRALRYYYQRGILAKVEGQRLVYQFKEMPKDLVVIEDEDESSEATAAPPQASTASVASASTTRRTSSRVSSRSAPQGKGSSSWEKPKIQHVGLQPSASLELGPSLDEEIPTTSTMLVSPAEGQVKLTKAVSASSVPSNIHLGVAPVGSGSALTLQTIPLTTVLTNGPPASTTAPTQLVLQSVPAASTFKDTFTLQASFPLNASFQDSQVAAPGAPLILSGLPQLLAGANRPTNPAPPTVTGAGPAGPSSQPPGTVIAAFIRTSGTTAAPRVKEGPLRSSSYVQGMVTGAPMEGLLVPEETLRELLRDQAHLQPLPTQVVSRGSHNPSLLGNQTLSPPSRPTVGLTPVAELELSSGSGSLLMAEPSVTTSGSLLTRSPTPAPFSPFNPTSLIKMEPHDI
Sequence of ELF1 (P32519 whole entry): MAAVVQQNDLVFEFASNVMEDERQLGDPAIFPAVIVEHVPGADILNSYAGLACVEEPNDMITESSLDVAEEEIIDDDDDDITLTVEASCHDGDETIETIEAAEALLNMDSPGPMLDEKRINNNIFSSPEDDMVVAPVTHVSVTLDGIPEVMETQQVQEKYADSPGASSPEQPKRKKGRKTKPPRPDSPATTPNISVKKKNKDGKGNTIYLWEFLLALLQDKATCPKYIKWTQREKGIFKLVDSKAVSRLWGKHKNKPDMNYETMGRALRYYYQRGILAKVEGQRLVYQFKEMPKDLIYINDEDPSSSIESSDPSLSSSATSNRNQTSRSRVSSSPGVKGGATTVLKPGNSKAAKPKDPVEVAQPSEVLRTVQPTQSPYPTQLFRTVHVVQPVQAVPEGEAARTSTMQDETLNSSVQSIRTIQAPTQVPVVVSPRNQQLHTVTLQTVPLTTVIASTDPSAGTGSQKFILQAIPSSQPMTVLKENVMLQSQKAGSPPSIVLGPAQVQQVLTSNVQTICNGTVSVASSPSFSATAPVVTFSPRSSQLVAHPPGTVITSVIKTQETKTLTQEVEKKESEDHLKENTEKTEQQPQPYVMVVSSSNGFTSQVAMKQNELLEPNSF
Sequence of HSF1 (Q00613 whole entry): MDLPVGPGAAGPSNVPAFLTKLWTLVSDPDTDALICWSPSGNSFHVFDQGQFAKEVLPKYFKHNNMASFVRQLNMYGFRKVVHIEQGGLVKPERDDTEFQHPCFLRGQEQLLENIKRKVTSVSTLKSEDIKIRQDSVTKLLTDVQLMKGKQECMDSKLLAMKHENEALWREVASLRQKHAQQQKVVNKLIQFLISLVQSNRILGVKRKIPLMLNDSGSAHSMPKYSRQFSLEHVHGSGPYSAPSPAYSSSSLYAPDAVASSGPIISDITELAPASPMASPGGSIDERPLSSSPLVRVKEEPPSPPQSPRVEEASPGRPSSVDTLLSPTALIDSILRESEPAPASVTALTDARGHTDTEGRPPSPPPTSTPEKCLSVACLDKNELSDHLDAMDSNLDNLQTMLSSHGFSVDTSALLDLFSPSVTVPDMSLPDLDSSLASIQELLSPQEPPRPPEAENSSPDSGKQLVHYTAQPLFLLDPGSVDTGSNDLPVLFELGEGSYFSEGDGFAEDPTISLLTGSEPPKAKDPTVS

ATTTTA
binding signal (FLI1): 1.32 fold enrichment (6-mer frequency, TF over GST control)
binding signal (ELK1): 1.16 fold enrichment (6-mer frequency, TF over GST control)
binding signal (GABPA): 1.3 fold enrichment (6-mer frequency, TF over GST control)
binding signal (ERG): 1.29 fold enrichment (6-mer frequency, TF over GST control)
binding signal (ELF1): 1.29 fold enrichment (6-mer frequency, TF over GST control)
binding signal (EHF): 1.32 fold enrichment (6-mer frequency, TF over GST control)
binding signal (SPI1): 1.34 fold enrichment (6-mer frequency, TF over GST control)
binding signal (SPIB): 1.35 fold enrichment (6-mer frequency, TF over GST control)
binding signal (ELK3): 1.31 fold enrichment (6-mer frequency, TF over GST control)
binding signal (FEV): 1.25 fold enrichment (6-mer frequency, TF over GST control)
binding signal (ETV5): 1.23 fold enrichment (6-mer frequency, TF over GST control)
binding signal (HSF1): 1.45 fold enrichment (6-mer frequency, TF over GST control)
binding signal (SPIC): 1.36 fold enrichment (6-mer frequency, TF over GST control)
binding signal (ELF4): 1.32 fold enrichment (6-mer frequency, TF over GST control)
binding signal (ELK4): 1.37 fold enrichment (6-mer frequency, TF over GST control)
binding signal (ETV2): 1.29 fold enrichment (6-mer frequency, TF over GST control)
binding signal (ELF3): 1.23 fold enrichment (6-mer frequency, TF over GST control)
binding signal (CRX): 1.83 fold enrichment (6-mer frequency, TF over GST control)
binding signal (ETV1): 1.25 fold enrichment (6-mer frequency, TF over GST control)
